Compound activity deposited in PubChem by Corson Lab, School of Medicine, Indiana University.
FECH block: inhibitors of human ferrochelatase. purified FECH, Ni-mesoporphyrin absorbance 550 nm. calls only at 10 µM (by protocol). P22830. hit rate 3.3% among 20,000. AID 1671448;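 active = enzyme reaction rate more than 3 SD below the solvent-only control wells on the same plate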;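 also: lower slope than DMSO wells means FECH inhibition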
Target sequence (P22830 whole entry, looked up): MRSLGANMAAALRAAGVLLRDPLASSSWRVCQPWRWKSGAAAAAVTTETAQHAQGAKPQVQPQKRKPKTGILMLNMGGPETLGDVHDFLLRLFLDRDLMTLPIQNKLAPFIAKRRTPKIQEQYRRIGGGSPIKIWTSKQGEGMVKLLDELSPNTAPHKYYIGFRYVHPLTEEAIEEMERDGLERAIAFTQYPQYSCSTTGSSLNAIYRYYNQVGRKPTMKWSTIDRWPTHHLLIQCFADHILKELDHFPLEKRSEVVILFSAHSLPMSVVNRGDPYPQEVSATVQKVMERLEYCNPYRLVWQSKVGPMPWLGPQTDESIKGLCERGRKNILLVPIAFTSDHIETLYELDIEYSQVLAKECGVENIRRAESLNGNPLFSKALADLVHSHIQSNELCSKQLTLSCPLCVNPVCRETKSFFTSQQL
An asterisk follows results filed as active; i = inactive; + = active, no number. Many of the other results were omitted from the sample, so hits are more common in it than they were.

SMILES	FECH block
CCCCOc1ccc(CNC(=O)c2ccc(CN3C(=O)CCn4nccc43)cc2)cc1	i
CCOc1ccc(N(Cc2nc3nc(C)cc(C)n3n2)C(=O)c2cccc(C)c2)cc1	i
CC(C)c1ccc(S(=O)(=O)NCc2nc3cccnc3n2Cc2ccccc2)cc1	i
COc1ccccc1CNc1nc2nc(CNc3cccc(C(F)(F)F)c3)cc(=O)n2[nH]1	i
CC(C)c1cc(=O)n2[nH]c(CNc3ccccc3)nc2n1	+
Cc1cccc(CN2CCCN(CC(=O)Nc3ccc(C)c(C)c3)S2(=O)=O)c1	+
Cc1cccc(NC(=O)N2CCN(CCn3c(C(F)(F)F)nc4cccnc43)CC2)c1C	i
Cc1ccc(N2C(=O)N(Cc3cc(F)cc(F)c3)c3ccccc3S2(=O)=O)cc1	+
CCOC(=O)CCc1c(C)nc2nc(CNc3cccc(C(F)(F)F)c3)[nH]n2c1=O	+
CCOC(=O)N1CCC(NC(CC)c2cc(C)ccn2)CC1 (stereo not drawn)	i
CCOc1ccccc1CN(C(=O)c1cn(CC)c2nc(C)ccc2c1=O)C1CC1	i
CC(C)(C)c1ncc2c(n1)CN(C(=O)c1cccc3c1OCC3)C2	i
CCc1ccc(-c2c(-c3ccccc3)ncn2Cc2nnc(C)o2)nc1	i
COc1cccc(NCc2nc3nc(C)c(Cc4ccc(Cl)cc4)c(=O)n3[nH]2)c1	+
COCCCNC(=O)c1ccc(Cn2c(=O)c3cc(OC)c(OC)cc3n(CC(N)=O)c2=O)cc1	i
CNC(=O)c1ccc(Cn2c(=O)c3cc(OC)c(OC)cc3n(CC(N)=O)c2=O)cc1	i
Cc1nc2ncnn2c(Sc2ccccc2NC(=O)c2ccc(Cl)cc2)c1C	i
CCCNC(=O)Cn1c(=O)n(Cc2ccc(C(=O)NCCC)cc2)c(=O)c2cc(OC)c(OC)cc21	i
COc1ccc(-c2cccc(C(C)N(C)C)c2)cc1CO (stereo not drawn)	i
Cc1c(Cl)cccc1NCc1cc(=O)n2[nH]c(NCc3ccc(F)cc3)nc2n1	i
O=C(CCN1CCN(CCc2ccncc2)CC1)NC1CCCCCC1	i
CC(C)(C)CNC(=O)c1[nH]cnc1C(=O)NC1CCC(O)CC1 (stereo not drawn)	i
COc1ccc(CC(=O)N(Cc2nc3nc(C)cc(C)n3n2)c2ccc(Cl)cc2)cc1	i
CCN1C(=O)C2(c3ccccc31)C(C(=O)Nc1cc(C)cc(C)c1)CC1CSCN12 (stereo not drawn)	i
CCc1c(C)nc2ncnn2c1Sc1ccc(NC(=O)Nc2ccsc2C(=O)OC)cc1	+
SMILES	FECH block
COc1ccccc1-n1nc(CC(C)C)nc1C(C)n1ccnc1 (stereo not drawn)	+
Cc1ccc(-c2nccn2-c2cccc(-c3nnc(C)s3)c2)o1	i
COc1ccc(Nc2c(-c3ccc4c(c3)CCCC4)c(=O)c2=O)c(OC)c1	+
Cc1ccc(CN2CCCN(CC(=O)Nc3ccc(C)cc3Cl)S2(=O)=O)cc1	i
COc1ccc(NC(=O)CN2CCN(Cc3ccccc3C)S2(=O)=O)cc1	i
CCN(Cc1nc(COC)no1)C(=O)c1ccc2cc[nH]c2c1	i
Cc1ccc(-c2cc(Nc3ccc(Nc4ccccc4)cc3)nc(C)n2)cc1	i
FC(F)Sc1ccc(Nc2nc(N3CCOCC3)nc3c2cnn3-c2ccccc2)cc1	+
COc1ccc(C(=O)N(Cc2nc3nc(C)cc(C)n3n2)c2cccc(C)c2)cc1OC	i
CCOC(=O)CCc1c(C)nc2nc(CNc3ccccc3OCC)[nH]n2c1=O	i
CCc1c(C)nn(CCNC(=O)c2cnn3ccn(C)c23)c1C	i
Cc1cc(Sc2ccccc2NC(=O)c2ccc3c(c2)OCO3)n2nc(-c3ccccc3)nc2n1	i
CCCNC(=O)C1CCC(Cn2c(=O)c3sccc3n(CC(=O)NC(C)C)c2=O)CC1 (stereo not drawn)	i
C[C@]12CC3CC(C(=O)N4CCc5sccc5C4)(C1)C[C@@](C)(C3)C2	i
CCOc1ccc(Nc2nc(NC)nc3c2cnn3-c2ccccc2)cc1	i
Cc1ccccc1CN1CCN(CC(=O)Nc2cccc(C)c2C)S1(=O)=O	i
Cc1ccc(-c2cc(O)c3c(c2)CN(C(=O)c2cccc(F)c2)CCO3)s1	i
CCC1CN(C(=O)c2ncc(F)cc2F)CCC(=O)N1Cc1ccccc1 (stereo not drawn)	i
O=S(=O)(Cc1ccccc1)NCCn1c(-c2ccccc2)nc2cccnc21	i
NS(=O)(=O)c1ccc(CCNC(=O)NCc2noc3ccccc23)cc1	i
CO[C@H]1COC[C@@H]1NCC(=O)Nc1cccc(F)c1C	i
Cc1ccc(NC(=O)CN2CCCN(Cc3cccc(Cl)c3)S2(=O)=O)c(Cl)c1	+
CCOc1ccccc1NCc1nc2nc(C(C)C)cc(=O)n2[nH]1	i
Cc1ccc(-c2nc3cccnc3n2CCNS(C)(=O)=O)cc1	i
Cc1cccc(N2CCN(C(=O)c3nc4ccccc4n(C)c3=O)CC2C)c1 (stereo not drawn)	+
SMILES	FECH block
O=C(CN1c2ccc(Br)cc2-c2ccccc2S1(=O)=O)NC1CC1	+
Cc1ccnc(NCCNC(=O)CN2CCOc3ccccc3C2)c1	i
CCN(CC)CCCNC(=O)C1CCN(c2ccc(-c3ccccc3)nn2)CC1	i
COc1ccc(OC)c(CNC(=O)Cn2c(=O)c3cnc(-c4ccccc4)nc3n(C)c2=O)c1	i
CCCc1cnc(C)nc1-c1ccnc2c1ccn2C	i
CCCOC1CCCN(Cc2ccccc2C(=O)O)C1 (stereo not drawn)	i
Cc1cccc(NCc2cc(=O)n3[nH]c(NCc4ccccc4Cl)nc3n2)c1C	i
Cc1ccc(CN2CC(=O)N(Cc3ccccc3)c3ccccc3S2(=O)=O)cc1	i
Cc1cn2cc(CNC(=O)CC3NC(=O)c4ccccc43)nc2s1 (stereo not drawn)	i
CCOc1ccccc1NC(=O)CN1C(=O)CN(C)C(=O)c2ccccc21	i
O=C(c1csc(S(=O)(=O)NC2CC2)c1)N1CCCC1	i
Cc1cc(C)cc(C(=O)N2CCN(S(=O)(=O)c3cc4c5c(c3)CCN5C(=O)CC4)CC2)c1	i
CCC(=O)Nc1ccccc1-c1nnc(SCC(=O)Nc2cccc(C)c2C)[nH]c1=O	i
Cc1ccc(S(=O)(=O)NCCn2c(C(F)(F)F)nc3cccnc32)cc1	i
COc1ccc(N2C(=O)CCS2(=O)=O)cc1S(=O)(=O)NCCc1c[nH]c2ccccc12	i
CCSc1nc(CC(=O)NCc2c(F)cccc2F)cs1	i
CC1(C(=O)NC2CCCC2)COc2c(oc3ccccc23)C(=O)N1Cc1ccccc1F (stereo not drawn)	i
Cc1ccc(OCC(=O)Nc2cc(N3CCCS3(=O)=O)ccc2C)cc1	i
CCc1cc(CN(C)Cc2ccc(-n3ccnc3)cc2)on1	i
CCOC(=O)CCc1c(C)nc2nc(CNc3cccc(Cl)c3)[nH]n2c1=O	+
O=C(Nc1cnc2n1CCCC2)C1CCOC1 (stereo not drawn)	i
COc1cccc(N2CCN(C(=O)c3nc4ccccc4n(C)c3=O)CC2)c1	+
CC(c1cccc(-c2ncc(F)c(N(C)C)n2)c1)N1CCCC1 (stereo not drawn)	i
